In PubChem BioAssay (NCI):
The panel holds about 83,000 compounds, 20% with a hit somewhere; the sample as a whole holds those more often.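 Values shown are percent growth following 48 h exposure of cells in 96-well plates to a single concentration of compound; below 10 was considered active.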 Activity calls are given as the source filed them.

Tests used:
Assay in all cases: NCI-60 one-dose screen, 48 h (100 = growth as untreated, 0 = no growth, -100 = all killed)
Details in all cases: 10 µM unless noted
[1] = system: EKVX NSCLC
[2] = system: SN12C renal
[3] = system: UO-31 renal
[4] = system: TK-10 renal
[5] = system: ACHN renal
[6] = system: A498 renal
[7] = system: CCRF-CEM leukemia
[8] = system: MOLT-4 leukemia
[9] = system: SR leukemia
[10] = system: CAKI-1 renal

Measured: growth

COC(=O)/C(CCC=C(C)C)=C1\[C@@H](OC(C)=O)C[C@@]2(C)[C@H]1CC(=O)[C@H]1[C@@]3(C)CC[C@H](NCc4ccccc4)[C@@H](C)[C@@H]3CC[C@@]12C
inactive: [1] 87.9% | [2] 87% | [3] 69.9% | [4] 111% | [5] 99.3% | [6] 91.9% | [7] 76.4% | [8] 61.7%
active: [9] 1.93%

N#C/C(=C\c1c(-c2ccccc2)[nH]c2ccccc12)S(=O)(=O)c1ccccc1
inactive: [1] 61.7% | [2] 54% | [3] 51.2% | [4] 69.4% | [5] 59.4% | [6] 24.2% | [8] 33.7% | [9] 17.9%

CN1CCN(Cc2ccc(C(=O)Nc3cncc(C#Cc4cnc5cccnn45)c3)cc2C(F)(F)F)CC1
inactive: [1] 75% | [2] 48.1% | [3] 21.5% | [4] 82.8% | [5] 25.6% | [6] 11.3% | [7] 32.6% | [8] 13.6%

COC(=O)/C(CCC=C(C)C)=C1\[C@@H](OC(C)=O)C[C@@]2(C)[C@H]1C[C@@H](O)[C@H]1[C@@]3(C)CC[C@H](NCCCNCCCCNCCCN)[C@@H](C)[C@@H]3CC[C@@]12C
inactive: [1] 66.2% | [2] 38.2% | [3] 51.7% | [4] 69.4% | [5] 42.4% | [6] 69.1% | [7] 70.6% | [8] 65.4% | [9] 42.3%

CN1C(=O)N(C)C2C1NN=c1s/c(=C\c3c[nH]c4ccccc34)c(=O)n12 (stereo not given)
inactive: [1] 51.7% | [2] 35.4% | [3] 48% | [4] 86.4% | [5] 32.5% | [7] 16.2% | [8] 14.9%
active: [9] 8.78%

CN(O)c1nc(N(C)O)nc(N2CCOCC2)n1
active: [1] 5.22% | [7] 5.09%
inactive: [2] 53.7% | [3] 12.7% | [4] 16.3% | [5] 17.5% | [6] 89.6% | [8] 22.1% | [9] 55.6%

CC1=NCC2NC(=O)NC(C)=C12 (stereo not given)
inactive: [1] 100% | [2] 99.2% | [3] 83.6% | [4] 95.9% | [5] 109% | [10] 92.8% | [7] 99.7% | [8] 107% | [9] 104%

CN1C(=O)N(C)C2(c3ccccc3)n3c(s/c(=C\c4ccccc4)c3=O)=NNC12c1ccccc1 (stereo not given)
inactive: [1] 76.1% | [2] 91.3% | [3] 74.9% | [4] 116% | [5] 95% | [10] 84.5% | [7] 92.2% | [8] 83% | [9] 71.9%

NCCOc1ncccc1/C=C1\c2ccccc2-c2ccc([N+](=O)[O-])cc21
active: [1] -19% | [2] -62% | [3] -99.2% | [4] -74.9% | [5] -89.4% | [6] -89% | [7] 8.64% | [8] -3.92% | [9] 1.14%

O=C(c1ccccc1)N(CCc1ccc(Cl)cc1)C(=S)N(C(=O)c1ccccc1)c1ccccc1
active: [7] 8.54%
inactive: [1] 102% | [2] 100% | [3] 81.7% | [4] 97.4% | [5] 110% | [6] 92.3% | [8] 28.7%

COc1cc(C2C3=C(COC3=O)N(CCO)c3cc4c(cc32)CCC4)cc(OC)c1O (stereo not given)
inactive: [1] 34.3% | [2] 33.5% | [3] 49.7% | [4] 45% | [5] 42.8% | [6] 17.2% | [7] 17.2% | [8] 20.6% | [9] 33.1%

COc1ccc(C2=C(c3cccc(OC)c3)C(=O)c3ccc(C)nc3C2=O)cc1
inactive: [1] 75.3% | [2] 40.6% | [3] 25.4% | [4] 93.8% | [5] 33.6% | [10] 34.2% | [7] 19.1% | [9] 28.5%
active: [8] -31.5%

S=C1CCCC(=S)N1
inactive: [1] 106% | [2] 99.3% | [3] 87.8% | [4] 114% | [5] 105% | [6] 91.3% | [7] 105% | [8] 107% | [9] 114%

O=c1c(-c2nc3ccccc3[nH]2)cc2ccccc2n1Cc1cn(Cc2ccc(F)cc2)nn1
inactive: [1] 31.4% | [2] 14.2% | [4] 21.7% | [5] 15% | [7] 23.4% | [8] 19.9% | [9] 30.2%
active: [3] -18.9% | [6] -14.5%

Clc1ccc(Nc2scc3[n+]2CCC3)cc1
inactive: [1] 60.3% | [2] 98.2% | [3] 81.3% | [4] 111% | [5] 104% | [6] 82.5% | [7] 95.8% | [8] 94.6% | [9] 113%

CCCc1c(C)c2sc(=O)[nH]c2[nH]c1=O
inactive: [1] 98.8% | [2] 107% | [3] 94.8% | [4] 110% | [5] 106% | [6] 112% | [7] 124% | [8] 106% | [9] 109%

O=C1N=c2ccccc2=C1c1sc(=Nc2ccccc2)n(Nc2ccccc2)c1O
inactive: [1] 94.2% | [2] 106% | [3] 81.4% | [4] 138% | [5] 109% | [10] 37.2% | [7] 103% | [8] 99.3% | [9] 99.2%

COc1cccc(/C=C/C(=O)c2c(C)nc3ccccc3c2/C=C/c2ccccc2)c1OC
inactive: [1] 50.8% | [2] 31.1% | [3] 48.8% | [4] 61.6% | [10] 39.2% | [6] 58.1% | [7] 13%
active: [8] 4.78%

O=C(NC1C(O)OC(CO)C(O)C1O)NS(=O)(=O)c1ccc(Cl)cc1 (stereo not given)
inactive: [1] 109% | [2] 98.1% | [3] 77.1% | [4] 110% | [5] 102% | [6] 95.2% | [7] 99.1% | [8] 102% | [9] 100%

COC(=O)c1c2c(c(C)[n+]([O-])c1C)C(=O)C=C(NCc1ccccc1)C2=O
active: [1] -54.9% | [2] -89.1% | [3] -13.6% | [5] -29.5% | [10] 3.56% | [7] 6.23% | [8] -36.2% | [9] 4.44%
inactive: [4] 18.1%

COc1cc(/C=C2\CN(C)C/C(=C\c3cc(CN4CCOCC4)c(O)c(OC)c3)C2=O)cc(CN2CCOCC2)c1O
inactive: [1] 80.6% | [2] 35% | [3] 76.6% | [4] 91.9% | [5] 47.5% | [6] 81.8% | [7] 32.1% | [8] 30% | [9] 32.6%

COc1ccc(C2C3=C(COC3=O)N(CCO)c3cc4c(cc32)CCC4)cc1OC (stereo not given)
inactive: [1] 23.3% | [2] 38.8% | [3] 42% | [4] 14.1% | [5] 47.6% | [6] 29% | [7] 18.6% | [8] 24% | [9] 25%

Cc1cccc2c(=O)c3c(sc12)c(N1CCNCC1)nc1ccccc13
inactive: [1] 68.9% | [2] 69.8% | [3] 36.7% | [4] 86.3% | [5] 46% | [10] 54.8% | [7] 62.4% | [8] 33.8%
active: [9] -17%

CN1C(=O)N(C)C2Nn3c(s/c(=C\c4ccc(Cl)cc4Cl)c3=O)=NC21 (stereo not given)
inactive: [1] 65.1% | [2] 75.6% | [3] 62% | [4] 117% | [5] 56.6% | [10] 48.4% | [7] 49% | [8] 64.1% | [9] 35.9%

COc1ccc(CCN2C(=O)CCSC2=S)cc1
inactive: [1] 101% | [2] 46.4% | [3] 59.9% | [4] 39.1% | [5] 42.3% | [6] 82.9% | [7] 30% | [8] 64.1% | [9] 18.1%

O=c1oc2ccc(Br)cc2c(=O)n1-c1ccc(Br)cc1F
active: [1] 3.25% | [2] -1.73% | [3] -19.5% | [5] -6.06% | [10] -10.6% | [7] 9% | [8] -16.6% | [9] 3.7%
inactive: [4] 18.9%

O=C(CN1C=NC2C(N3CCOCC3)=NC=NC21)c1cccc2ccccc12 (stereo not given)
inactive: [1] 86.5% | [2] 95.5% | [3] 71.6% | [4] 130% | [5] 97.8% | [10] 73.1% | [7] 104% | [8] 93.3% | [9] 85.1%

CCCCN1CCN(c2ccc3nc(-c4ccc5nc(-c6ccc(OCC)cc6)[nH]c5c4)[nH]c3c2)CC1
inactive: [1] 92.9% | [2] 76.9% | [3] 100% | [4] 86.8% | [5] 63.9% | [10] 51.2% | [7] 20.5% | [8] 56.9%
active: [9] -1.98%

CN1C(=O)N(C)C2C1NN=c1s/c(=C\c3ccc(Cl)cc3Cl)c(=O)n12 (stereo not given)
active: [9] 4.89%
inactive: [1] 50.1% | [2] 30.9% | [3] 47.3% | [4] 83.7% | [5] 29% | [7] 15% | [8] 13.1%
